Source: PubChem BioAssay
Several values for one entry are separate records, joined by “and”; a condition that tells them apart may be missing. Identical values can stand only once. Activity calls are given as the source filed them. Cut-off read from the data, not from the text of the source, unless noted: active = inhibition above about 80%; inactive = the rest.

Assays:
[1] = growth inhibition, single agent or in combination, cell-based, chromothripsis tumors, cisplatin or BGB combos (AID 1671449); details: LFS_MB_P medulloblastoma cells;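 note: cells exposed for 96 hours; 0% = vehicle DMSO and 100% = killing by high DMSO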
[2] = growth inhibition, single agent and combos, cell-based, chromothripsis tumors, cisplatin or BGB combos (AID 1671450); details: HDN33 neuroblastoma cells, stronger effect = higher value;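 note: cells exposed to compound for four days; 0% = vehicle DMSO and 100% = cell killing by high DMSO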
[3] = growth inhibition, single agents and combos, ICB984, cell-based, cisplatin or BGB combos, synergistic combos for chromothripsis tumors (AID 1671451; call rule not given here;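 note: cells exposed for 96 hours before readout; 0% = vehicle DMSO and 100% = killing by high DMSO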); details: ICB984 medulloblastoma cells, drug combinations, stronger effect = higher value
[4] = growth inhibition, single agents and combos, LFS_MB_1R, cell-based, cisplatin or BGB combos, synergistic combos for chromothripsis tumors (AID 1671452); details: LFS_MB_1R medulloblastoma cells, stronger effect = higher value;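 note: cells exposed for 96 hours before readout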
[5] = growth inhibition, single agents and combos, HTB85, cell-based, BGB or cisplatin IC20 combos, synergistic combos for chromothripsis tumors (AID 1671453); details: HTB85 osteosarcoma cells, drug combinations, stronger effect = higher value;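 note: cells exposed for 96 hours before readout; 0% = vehicle DMSO and 100% = high DMSO killing control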
[6] = growth inhibition, single agents and combos, CRL2098, cell-based, BGB or cisplatin IC20 combos, synergistic combos for chromothripsis tumors (AID 1671454); details: CRL2098 osteosarcoma cells, drug combinations, stronger effect = higher value;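 note: cells exposed for 96 h before readout; 0% = vehicle DMSO and 100% = killing by high DMSO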
[7] = growth inhibition, single agents and combos, HD-MB03, cell-based, BGB or cisplatin IC20 combos, synergistic combos for chromothripsis tumors (AID 1671455; in the data active = inhibition above about 83%;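 note: 0% = vehicle DMSO and 100% = high DMSO as cytotoxic control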); details: HD-MB03 medulloblastoma cells, stronger effect = higher value
[8] = growth inhibition, single agents and combos, UWB1.289, cell-based, BGB or cisplatin combos, synergistic combos for chromothripsis tumors (AID 1671456); details: UWB1.289 ovarian carcinoma cells, stronger effect = higher value;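 note: cells exposed to compound for four days; 0% = vehicle DMSO and 100% = killing by high DMSO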
[9] = growth inhibition, single agents and combos, LFS_MB_2R, cell-based, cisplatin combos, synergistic combos for chromothripsis tumors (AID 1671457); details: LFS_MB_2R medulloblastoma cells, stronger effect = higher value;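 note: cells exposed to compound for four days before readout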
[10] = growth inhibition, MDA-MB-436, cell-based, BGB or cisplatin combos, synergistic combos for chromothripsis tumors (AID 1671458; call rule not given here;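 note: cells exposed for 96 hours; 0% = vehicle DMSO and 100% = killing by high DMSO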); details: MDA-MB-436 breast carcinoma growth inhibition, drug combinations, stronger effect = higher value
[11] = UWB1.289_BRCA1 ovarian cancer growth, cell-based, BGB or cisplatin combinations (AID 1671459); details: UWB1.289 BRCA1 ovarian carcinoma, drug combinations, stronger effect = higher value
[12] = drug combination toxicity in non-malignant astrocytes – cell-based, BGB or cisplatin IC20 combos, cytotoxicity control for chromothriptic childhood tumor combination screen (AID 1671460); details: Human astrocytes, viability inhibition, drug combinations, at 0.5 µM, stronger effect = higher value;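 note: cells exposed to compounds for 96 hours before viability readout; 0% = vehicle and 100% = killing control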
[13] = BT084 cell growth, single and combined drugs, ICGC_MB145, cisplatin and BGB IC40 combos (AID 1671461); details: BT084 medulloblastoma cells, drug combinations, stronger effect = higher value;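 note: cells exposed to drugs for 96 hours; 0% = vehicle DMSO and 100% = high DMSO full killing control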
[14] = RCMB18 cell growth, single agent and combined, cisplatin and BGB IC40 combos (AID 1671462); details: RCMB18 medulloblastoma cells, stronger effect = higher value;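 note: cells exposed to compound for four days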
[15] = CRL1545 cell growth, single agent and combined, cisplatin and BGB IC20 combos (AID 1671464); details: CRL1545 osteosarcoma cells, stronger effect = higher value;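 note: cells exposed to compound for 96 hours before readout; 0% = vehicle DMSO and 100% = high DMSO killing control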
[16] = at 0.5 µM, stronger effect = higher value
[17] = measured here: combination with BGB IC20, at 0.005 µM
[18] = measured here: combination with BGB IC40, at 0.005 µM
[19] = measured here: combination with BGB IC40, at 0.05 µM
[20] = measured here: combination with cisplatin, at 0.5 µM, stronger effect = higher value
[21] = measured here: combination with cisplatin, at 5 µM, stronger effect = higher value
[22] = measured here: with BGB IC20 combination, at 0.5 µM
[23] = measured here: with cisplatin IC20 combination, at 0.5 µM
[24] = measured here: 5 uM single agent, at 5 µM
[25] = measured here: combination with cisplatin, at 0.5 µM
[26] = measured here: combination with cisplatin, at 5 µM
[27] = measured here: with BGB IC20, at 0.5 µM
[28] = measured here: with BGB IC20, at 5 µM
[29] = measured here: with cisplatin IC20, at 0.5 µM
[30] = measured here: with cisplatin IC20, at 5 µM

## CC(C)OC(=O)[C@H](C)NP(=O)(OC[C@H]1O[C@@H](n2ccc(=O)[nH]c2=O)C(C)(F)[C@@H]1O)Oc1ccccc1 (stereo partly drawn)
[1]; [16]
  inhibition: -8.8% (inactive)
[1]; [17]
  inhibition: -10.9%
[1]; [18]
  inhibition: -13.1%
[1]; [19]
  inhibition: 0.698%
[1]; [20]
  inhibition: -3.91%
[1]; [21]
  inhibition: -25.1%
[2]; BGB combo, at 5 µM
  inhibition: -13.9%
[2]; at 0.5 µM
  inhibition: -10.3% (inactive)
[2]; cisplatin combo, at 5 µM
  inhibition: -30.6%
[2]; [22]
  inhibition: -4.98%
[2]; [23]
  inhibition: -21.3%
[2]; single agent, at 5 µM
  inhibition: -29.9%
[3]; BGB IC20 combo, at 0.005 µM
  inhibition: -1.44%
[3]; BGB IC40 combo, at 0.005 µM
  inhibition: -42.6%
[3]; BGB IC40 combo, at 0.05 µM
  inhibition: -35.5%
[3]; at 0.5 µM
  inhibition: -42.2% (inactive)
[3]; cisplatin combo, at 0.05 µM
  inhibition: -40.8%
[3]; cisplatin combo, at 0.5 µM
  inhibition: -53.1%
[3]; cisplatin combo, at 5 µM
  inhibition: -16.6%
[3]; [24]
  inhibition: -3.56%
[4]; at 0.5 µM
  inhibition: -22.9% (inactive)
[4]; [19]
  inhibition: -33.4%
[4]; [25]
  inhibition: -43%
[4]; [26]
  inhibition: -63%
[5]; at 0.5 µM
  inhibition: -9.04% (inactive)
[5]; [27]
  inhibition: -19.6%
[5]; [28]
  inhibition: 7.36%
[5]; [29]
  inhibition: -19.1%
[5]; [30]
  inhibition: -2.79%
[5]; single agent, at 5 µM
  inhibition: 9.61%
[6]; at 0.5 µM
  inhibition: -24.2% (inactive)
[6]; measured here: combination with BGB at IC20, at 0.5 µM
  inhibition: -7.71%
[6]; measured here: combination with cisplatin at IC20, at 0.5 µM
  inhibition: -18.3%
[7]; at 0.5 µM
  inhibition: -8.35% (inactive)
[7]; measured here: combo with BGB at IC20, at 0.5 µM
  inhibition: -6.27%
[7]; measured here: combo with cisplatin at IC20, at 0.5 µM
  inhibition: -4.66%
[8]; at 0.5 µM
  inhibition: -8.12% (inactive)
[8]; measured here: inhibition with BGB combination, at 0.05 µM
  inhibition: -21%
[8]; measured here: inhibition with cisplatin combination, at 0.05 µM
  inhibition: -18.4%
[9]; at 0.5 µM
  inhibition: -25.3% (inactive)
[9]; [25]
  inhibition: -17.8%
[9]; [26]
  inhibition: -16.1%
[10]; at 0.5 µM
  inhibition: -10.8% (inactive)
[10]; measured here: BGB combination, at 0.5 µM
  inhibition: -6.58%
[10]; measured here: BGB combination, at 5 µM
  inhibition: -5.34%
[10]; measured here: cisplatin combination, at 0.5 µM
  inhibition: -21%
[10]; measured here: cisplatin combination, at 5 µM
  inhibition: -5.77%
[11]; BGB combination, concentration series, at 5 µM
  inhibition: 5.64%
[11]; at 0.5 µM
  inhibition: -2.85% (inactive)
[11]; cisplatin combination, concentration series, at 5 µM
  inhibition: 12.8%
[12]
  inhibition: 9.43% (inactive)
[12]; measured here: combo with BGB IC20
  inhibition: 6.4%
[12]; measured here: combo with cisplatin IC20
  inhibition: 11.7%
[13]; at 0.5 µM
  inhibition: -25.9% (inactive)
[13]; cisplatin combination, at 0.5 µM
  inhibition: -7.08%
[13]; cisplatin combination, at 5 µM
  inhibition: 2.71%
[13]; measured here: BGB IC40 combination 0.05 uM, at 0.05 µM
  inhibition: 66.2%
[13]; single agent, at 5 µM
  inhibition: 3.91%
[14]; at 0.5 µM
  inhibition: -23.5% (inactive)
[14]; cisplatin combo, at 5 µM
  inhibition: -18.9%
[14]; measured here: BGB IC40 combination, at 0.05 µM
  inhibition: 1.12%
[14]; [25]
  inhibition: 19.3%
[14]; single agent, at 5 µM
  inhibition: -63.1%
[15]; at 0.5 µM
  inhibition: -19.7% (inactive)
[15]; [22]
  inhibition: -19.2%
[15]; [23]
  inhibition: -19.9%
[15]; single agent, at 0.05 µM
  inhibition: 7.91%
[15]; single agent, at 5 µM
  inhibition: -24.5%

## CCCCCCCCCC(=O)N[C@@H](Cc1c[nH]c2ccccc12)C(=O)N[C@@H](CC(N)=O)C(=O)N[C@@H](CC(=O)O)C(=O)NC1C(=O)NCC(=O)N[C@@H](CCCN)C(=O)N[C@@H](CC(=O)O)C(=O)N[C@H](C)C(=O)N[C@@H](CC(=O)O)C(=O)NCC(=O)N[C@H](CO)C(=O)N[C@@H](C(C)CC(=O)O)C(=O)N[C@@H](CC(=O)c2ccccc2N)C(=O)OC1C (stereo partly drawn)
[1]; [16]
  inhibition: -27.6% (inactive) and -32.6% (inactive)
[1]; [17]
  inhibition: 1.22% and 8.36%
[1]; [18]
  inhibition: -33.3% and -6.15%
[1]; [19]
  inhibition: -27.1% and -21.6%
[1]; [20]
  inhibition: -42.5% and -64.3%
[1]; [21]
  inhibition: -23.7% and -0.57%
[2]; BGB combo, at 5 µM
  inhibition: -9.1% and -17.9%
[2]; at 0.5 µM
  inhibition: -7.65% (inactive) and -14% (inactive)
[2]; cisplatin combo, at 5 µM
  inhibition: 17.9% and -21%
[2]; [22]
  inhibition: -19% and -14.2%
[2]; [23]
  inhibition: 5.61% and -17.4%
[2]; single agent, at 5 µM
  inhibition: 5.14% and 4.37%
[3]; BGB IC20 combo, at 0.005 µM
  inhibition: -14.8% and 0.272%
[3]; BGB IC40 combo, at 0.005 µM
  inhibition: -10.2% and -12.9%
[3]; BGB IC40 combo, at 0.05 µM
  inhibition: -9.03% and -26.8%
[3]; at 0.5 µM
  inhibition: -38.5% (inactive) and -18.4% (inactive)
[3]; cisplatin combo, at 0.05 µM
  inhibition: -12.1% and -31.4%
[3]; cisplatin combo, at 0.5 µM
  inhibition: -42.4% and -16.6%
[3]; cisplatin combo, at 5 µM
  inhibition: -27.4% and -22.6%
[3]; [24]
  inhibition: -18.7% and 2.31%
[4]; at 0.5 µM
  inhibition: -6.57% (inactive) and -6.58% (inactive)
[4]; [19]
  inhibition: -2.79% and -15.2%
[4]; [25]
  inhibition: 7.06% and -22.9%
[4]; [26]
  inhibition: -14.1% and 4.93%
[5]; at 0.5 µM
  inhibition: -0.19% (inactive) and -22.1% (inactive)
[5]; [27]
  inhibition: 1.21% and -18.4%
[5]; [28]
  inhibition: 41% and -9.81%
[5]; [29]
  inhibition: -11.7% and -35.1%
[5]; [30]
  inhibition: -35% and -23.5%
[5]; single agent, at 5 µM
  inhibition: -14.9% and -5.13%
